Results reported in PubChem BioAssay (NCATS).
Records with an inconclusive call do not appear. The source made the active and inactive calls. Calls come from the whole dose curve; as a rule, active = well fitted inhibition curve with a large enough effect; inconclusive = small, poorly fitted or top-dose-only effect; inactive = flat fitted curve, though single readings scatter.

Columns and labels:
Test in all cases: qHTS profiling for inhibitors of Plasmodium falciparum proliferation (AID 504749); note: nearly all actives have a fitted effect of over 60% in size
Details in all cases: P. falciparum in erythrocytes, SYBR Green DNA, 72 h; series mostly up to 28.7 µM
[1] = test system: CP269
Outline: (§1)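 SYBR Green fluorescence (ex 485 nm, em 535 nm) reports parasite DNA after 72 h compound exposure of infected red cells at 0.3% parasitemia, 2.5% hematocrit; signal normalized to 0.29 uM artemisinin and vehicle wells.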

[2] = test system: CP286
Outline: as §1

[3] = test system: CP291
Outline: as §1

[4] = test system: CP297
Outline: as §1

[5] = test system: CP305
Outline: as §1

[6] = test system: CP315
Outline: as §1

[7] = test system: CP325
Outline: as §1

[8] = test system: CP329
Outline: as §1

[9] = test system: CP335
Outline: as §1

[10] = test system: DFO2036
Outline: as §1

[11] = test system: DIV14
Outline: as §1

[12] = test system: DIV17
Outline: as §1

[13] = test system: DIV30
Outline: as §1

[14] = test system: Dd2
Outline: as §1

[15] = test system: ECU
Outline: as §1

[16] = test system: FAB9
Outline: as §1

[17] = test system: GB4
Outline: as §1

[18] = test system: HB3
Outline: as §1

[19] = test system: ICS
Outline: as §1

[20] = test system: JCK
Outline: as §1

Measured: Potency

COc1ccc2c3c1O[C@H]1C[C@@H](O)C=C[C@@]31CCN(C)C2
inactive: all assays above

CC1=C(/C=C/C(C)=C/C=C/C(C)=C/C=C/C=C(C)/C=C/C=C(C)/C=C/C2=C(C)CCCC2(C)C)C(C)(C)CCC1
inactive: all assays above

CC[N+](C)(C)Cc1ccccc1Br
inactive: all assays above

CCCC(=O)Nc1ncnc2c1ncn2C1OC2COP(=O)(O)OC2C1OC(=O)CCC (stereo not given)
inactive: all assays above

CCCCCCC(O)C/C=C/CCCCCCCC(=O)O (stereo not given)
inactive: all assays above

C[C@]12CCC(=O)C=C1CC[C@@H]1[C@@H]2[C@@H](O)C[C@@]2(C)[C@H]1CC[C@]2(O)C(=O)COP(=O)(O)O
inactive: all assays above

C=CCSSSCC=C
inactive: all assays above

C#CCOc1ccc2c(C)cc(=O)oc2c1
inactive: all assays above

Cc1ccccc1
inactive: all assays above

Cc1c(C)c2c(c(C)c1O)CC[C@@](C)(CCC[C@H](C)CCC[C@H](C)CCCC(C)C)O2
inactive: all assays above

CC(O)CO (stereo not given)
inactive: all assays above
